Bioassay records (PubChem)
ClpP mod = qHTS Assay for Activators of ClpP; ATP-dependent Clp protease proteolytic subunit (Bacillus subtilis (strain 168)), P80244; purified B. subtilis ClpP, FRET peptide cleavage, 20 min; Potency, µM (doses to about 57.5 µM), for the others: at the top dose activity change, negative = active; actives 1.9% (n = 340,000); active = well fitted falling curve with a large enough effect; inconclusive = small, poorly fitted or top-dose-only effect; inactive = no such curve, though single readings can be large or run the other way; also: potency is read from the fitted curve at half-maximal effect; the source files actives as falling curves though it sought activators and does not explain the sign; nearly all actives have a fitted effect of over 65% in size
Target sequence (P80244 whole entry, looked up): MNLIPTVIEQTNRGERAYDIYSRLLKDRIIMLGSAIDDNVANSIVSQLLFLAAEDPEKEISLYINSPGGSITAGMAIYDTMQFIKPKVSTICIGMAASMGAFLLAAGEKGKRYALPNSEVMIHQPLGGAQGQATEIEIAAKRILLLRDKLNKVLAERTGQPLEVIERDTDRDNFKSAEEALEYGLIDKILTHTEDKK
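Purified B. subtilis ClpP, 10 microg/mL final in Tris/HCl pH8 with KCl, BSA, glycerol and Tween-20, cleaved an Abz/nitrotyrosine-quenched decapeptide. Fluorescence (ex 320, em 430) was read at 0 and 20 min at room temperature. Delta was normalized to 5.8 microM ADEP and DMSO/no-enzyme controls.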
Menin MLL FP TR = menin-MLL binding inhibition, Texas Red mutant peptide; O00255; Menin + Texas Red MLL mutant peptide, fluorescence polarization; Potency, µM (doses to about 61.6 µM), for the others: at the top dose FP activity change, negative = inhibition, hits mostly inhibitors; actives 0.23% (n = 270,000); AID 1768; active = well fitted inhibition curve with a large enough effect in the polarisation, with a control signal flat, not every such curve was filed as active; inconclusive = small, poorly fitted or top-dose-only effect, or effect the other way, or a change in a side signal; inactive = no such curve, though single readings can be large or run the other way; the % refers to the polarisation; also: potency is read from the fitted curve at half-maximal effect; % of control where 0% means no effect
Menin MLL FP FL = inhibitors of human menin-MLL interaction, wild-type MLL peptide | FP activity change, % at 61.4 µM | 290,000 tested, under 10 active | Fluorescence polarization, fluorescein-MLL peptide displacement from menin | AID 1766; active = well fitted curve in the direction sought with a large enough effect in the polarisation, not every such curve was filed as active; inconclusive = small, poorly fitted or top-dose-only effect, or effect the other way, or a change in a side signal; inactive = no such curve, though single readings can be large or run the other way; the % refers to the polarisation; also: % of control where 0% means no effect
PINK1 expr mod = changes PINK1 expression; PINK1 immunofluorescence, high-content cytometry, 24 h; Potency, µM (highest dose often 76.6 µM), for inactives: top-dose activation (PINK1 increase), usual class: activators; actives 0.2% (n = 410,000); active = well fitted activation curve with a large enough effect; inconclusive = small, poorly fitted or top-dose-only effect; cell line not stated here; also: potency is read from the fitted curve at half-maximal effect; % of control where 0% means no effect; nearly all actives have a fitted effect of over 65% in size
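Stable cell line treated 24 h with compounds at 5 concentrations (CCCP controls), then fixed and immunostained for PINK1 plus nuclear and cell stains; PINK1 immunofluorescence quantified by laser-scanning microplate cytometry.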
Epigenetic derep = regulators of epigenetic silencing causing reporter derepression in mouse cells. Potency, µM (highest dose often 53.9 µM), inactives show at the highest dose GFP activation, usual class: activators. AID 1865. murine LDR cells, GFP reporter derepression, 30 h. actives 0.2% (n = 280,000); active = well fitted activation curve with a large enough effect; inconclusive = small, poorly fitted or top-dose-only effect; also: potency is read from the fitted curve at half-maximal effect; % of control where 0% means no effect; nearly all actives have a fitted effect of over 60% in size
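In this reporter-derepression format, murine cells bearing a silenced integrated CMV-GFP locus incubate with test compound (30 h, 37 C), then are washed and imaged; fluorescent objects of 20–120 um count as induced cells.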
MLL CXXC-DNA inh = MLL CXXC-DNA interaction inhibition; Potency, µM (top dose mostly 115 µM), inactives show top-dose activity change, negative = inhibition, most hits filed as inhibitors; Q03164; actives 0.037% (n = 290,000); MLL-CXXC / FITC-HOXA9 DNA fluorescence polarization; active = well fitted inhibition curve with a large enough effect in the polarisation, with a control signal flat, not every such curve was filed as active; inconclusive = small, poorly fitted or top-dose-only effect, or effect the other way, or a change in a side signal; inactive = no such curve, though single readings can be large or run the other way; the % refers to the polarisation; also: potency is read from the fitted curve at half-maximal effect
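Purified MLL-CXXC (added from a 7 uM solution) was preincubated 5 min at ambient with pinned compounds in 50 mM Tris-HCl pH 7.5, 50 mM NaCl, 1 mM DTT, 0.05% BSA. Fluorescein-labeled HOX-A9 DNA (50 nM solution) followed, 30 min, then polarization read.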
Starred values were filed as active, the others as inactive; ! = not confirmed by another sample; [ ] = another dose, or the depositor's remark. Hits are enriched below; roughly 1.9% of the tested compounds scored in any of these assays.

`CCCN(CCC)S(=O)(=O)c1ccc(C(=O)OCCN2C(=O)c3cccc4c(N5CCOCC5)ccc(c34)C2=O)cc1` gave ClpP mod 22µM*, Menin MLL FP TR 2%, Menin MLL FP FL inconclusive, PINK1 expr mod 5%, Epigenetic derep 25µM* and MLL CXXC-DNA inh inconclusive.
For O=C(O)c1nn(-c2ccccc2)nc1-c1nn(-c2ccccc2)nc1C(=O)O the results were ClpP mod 25µM*, Menin MLL FP TR 5%, Menin MLL FP FL 2, PINK1 expr mod 0%, Epigenetic derep -1% and MLL CXXC-DNA inh -3%.
`Cc1ccccc1NC(=O)Cn1c(C)nc2ccc(NC(=O)C3CC3)cc2c1=O` gave ClpP mod -13%, Menin MLL FP TR inconclusive, Menin MLL FP FL -1, PINK1 expr mod -3%[38.3 µM], Epigenetic derep 1% and MLL CXXC-DNA inh 4%.
O=C(COc1nnc2ccccn12)N1CCN(S(=O)(=O)c2ccccc2)CC1 was read as ClpP mod 32µM* and PINK1 expr mod -1%.
For CC(C)C(NS(C)(=O)=O)c1nnc2n1CCN(Cc1ccc(Cl)cc1)CC2 (stereo unspecified) the results were PINK1 expr mod 2%.
For CC1(C)C(C(=O)O)N2C(=O)C(NC(=O)Cc3ccccc3)C2S1=O (stereo unspecified) the results were Menin MLL FP TR -11%, Menin MLL FP FL 6, PINK1 expr mod -2% and MLL CXXC-DNA inh -24%.
`Cc1c(C(=O)NC(C)(C)CO)sc2ncnc(NCCN(C)C)c12` gave PINK1 expr mod -1%.
`NC(=O)CCCCn1ccc(NC(N)=NCC(F)(F)F)n1` gave Menin MLL FP TR 1%[24.8 µM], Menin MLL FP FL 3 and Epigenetic derep 0%.
For CN(Cc1cccc2ncccc12)C(=O)c1cnn(-c2ncc3c(n2)-c2ccccc2CC3)c1C1CC1 the results were PINK1 expr mod 0%.
Screening COC(=O)c1ccccc1NC(=O)NCc1ccccn1 returned ClpP mod 28µM*, Menin MLL FP TR 3%, Menin MLL FP FL 2, PINK1 expr mod 2%, Epigenetic derep 0% and MLL CXXC-DNA inh 0%.
`COc1ccc2c(c1)N(C)/C(=C/c1cccc[n+]1C)S2` gave ClpP mod 1%, Menin MLL FP TR -10%, Menin MLL FP FL 23, PINK1 expr mod 5µM* and MLL CXXC-DNA inh 15%.
`CN1/C(=C/C=N/n2cnnc2)C(C)(C)c2ccccc21` gave ClpP mod -15%, Menin MLL FP TR 9%, Menin MLL FP FL -4, Epigenetic derep 0% and MLL CXXC-DNA inh 0%.
For COc1cc(-c2cccc(Cl)c2)cc2c1OCCN(C(=O)CCn1ccc(C)n1)C2 the results were PINK1 expr mod 0%.
`N#Cc1c2c(c(NCc3cccnc3)n3c1nc1ccccc13)CCC2` gave ClpP mod 32µM*, Menin MLL FP FL 3, PINK1 expr mod -4%, Epigenetic derep 0% and MLL CXXC-DNA inh 22%.
Screening Cc1[nH]c2ccccc2c1C(=O)CN1C(=O)C(=O)N(Cc2ccco2)C1=O returned ClpP mod 28µM*, Menin MLL FP TR 2%, Menin MLL FP FL -2, PINK1 expr mod 2%, Epigenetic derep -2% and MLL CXXC-DNA inh -9%.
`COc1ccc(-c2nc(CSCC(=O)NCCc3ccc(C)cc3)c(C)o2)cc1OC` gave ClpP mod 32µM*, PINK1 expr mod 0% and Epigenetic derep 2%.
Screening CCc1cccc(NC(=O)c2ccc3c(c2)c(C)c(C)n3Cc2ccc(F)cc2)c1 returned ClpP mod 20µM*, PINK1 expr mod 6% and Epigenetic derep 0%.
Screening O=c1c(Cl)c(O)c2cccc3c4ccccc4n1c23 returned ClpP mod 14µM*, Menin MLL FP TR 34%, Menin MLL FP FL 2, PINK1 expr mod -3%, Epigenetic derep 2% and MLL CXXC-DNA inh 5%.
